The source made the active and inactive calls.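 Rule for the calls: active = compound that boosted calcium signal to a low acetylcholine dose in a dose-dependent way; inactive = the rest.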
biological target: Muscarinic acetylcholine receptor M4 (Rattus norvegicus) (UniProt P08485); experiment: rat M4 positive allosteric modulator potency, SAR follow-up, cell-based, analogs, calcium mobilization, Gqi5 (AID 1923); conditions: CHO-K1 rM4/Gqi5, calcium mobilization Fluo-4, ACh EC20
Sequence (P08485 whole entry, looked up): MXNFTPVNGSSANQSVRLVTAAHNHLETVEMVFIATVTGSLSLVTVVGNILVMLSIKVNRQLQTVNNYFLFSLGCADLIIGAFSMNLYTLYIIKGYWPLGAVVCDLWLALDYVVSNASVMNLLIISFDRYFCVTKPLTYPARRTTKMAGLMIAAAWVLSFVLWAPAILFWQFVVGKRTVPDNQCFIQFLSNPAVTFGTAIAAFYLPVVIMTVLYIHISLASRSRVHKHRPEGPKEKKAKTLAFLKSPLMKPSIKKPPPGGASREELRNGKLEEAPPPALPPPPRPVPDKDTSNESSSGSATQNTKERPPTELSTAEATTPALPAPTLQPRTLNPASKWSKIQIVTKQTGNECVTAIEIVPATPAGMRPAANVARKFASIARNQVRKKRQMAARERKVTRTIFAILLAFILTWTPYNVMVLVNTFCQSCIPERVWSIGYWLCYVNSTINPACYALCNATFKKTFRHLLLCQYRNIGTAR

Row | SMILES | outcome
1 | CCCCCOc1cc(C)c2c(N)c(C(=O)NCc3ccc(OC)cc3)sc2n1 | inactive
2 | COc1ccc(CNC(=O)c2sc3nc(OCC4CCCN(C)C4)cc(C)c3c2N)cc1 (configuration not stated) | inactive
3 | COCCCNC(=O)c1sc2nc(OCCN3CCOCC3)cc(C)c2c1N | active; fitted 6.25 uM
4 | Cc1cc(OCc2ccccn2)nc2sc(C(=O)NCc3cc(F)ccc3F)c(N)c12 | inactive
5 | COc1ccc(CNC(=O)c2sc3nc(OCc4ccccn4)cc(C)c3c2N)cc1 | active; fitted 1.77 uM
6 | COc1ccc(CNC(=O)c2sc3nc(OC(C)C)cc(C)c3c2N)cc1 | inactive
7 | Cc1cc(OCCN2CCOCC2)nc2sc(C(=O)NC3COC3)c(N)c12 | active; fitted 7.42 uM
8 | Cc1cc(OCCCN(C)C)nc2sc(C(=O)NCc3cc(F)ccc3F)c(N)c12 | active; fitted 2.75 uM
9 | COc1ccc(CNC(=O)c2sc3nc(OCCN4CCOCC4)cc(C)c3c2N)cc1 | active; fitted 6.47 uM
10 | CCCOc1cc(C)c2c(N)c(C(=O)NCc3ccc(OC)cc3)sc2n1 | inactive
11 | COc1ccc(CNC(=O)c2sc3nc(OCc4ccncc4)cc(C)c3c2N)cc1 | active; fitted 1.97 uM
12 | Cc1cc(OCc2ccccn2)nc2sc(C(=O)NCc3cccc(F)c3F)c(N)c12 | active; fitted 5.4 uM
13 | Cc1cc(OCc2ccncc2)nc2sc(C(=O)NCc3cccc(F)c3F)c(N)c12 | active; fitted 1.61 uM
14 | COc1ccc(CNC(=O)c2sc3nc(OCCN4CCCC4)cc(C)c3c2N)cc1 | active; fitted 8.24 uM
15 | Cc1cc(OCCN2CCOCC2)nc2sc(C(=O)NC(C)C)c(N)c12 | active; fitted 7.15 uM
16 | Cc1cc(OCc2ccncc2)nc2sc(C(=O)NCc3cc(F)ccc3F)c(N)c12 | active; fitted 1.58 uM
17 | Cc1cc(OCCCN(C)C)nc2sc(C(=O)NC3COC3)c(N)c12 | active; fitted 2.58 uM
18 | Cc1cc(OCCN2CCOCC2)nc2sc(C(=O)NC(C)(C)C)c(N)c12 | active; fitted 8.73 uM
19 | COc1ccc(CNC(=O)c2sc3nc(OCCN(C)C)cc(C)c3c2N)cc1 | inactive
20 | COc1ccc(CNC(=O)c2sc3nc(OCc4cccnc4)cc(C)c3c2N)cc1 | active; fitted 2.21 uM
21 | Cc1cc(OCCN2CCOCC2)nc2sc(C(=O)Nc3ccccc3)c(N)c12 | active; fitted 5.81 uM
22 | COc1ccc(CNC(=O)c2sc3nc(OCCCN(C)C)cc(C)c3c2N)cc1 | inactive

From PubChem BioAssay AID1923 (Vanderbilt High Throughput Screening Facility, 2009)
